# Experimental data taken from publication PMC7862700, “An all-to-all approach to the identification of sequence-specific readers for epigenetic DNA modifications on cytosine”.
# Assays:
# Assay in all cases: DAPPL (digital affinity profiling via proximity ligation, sequencing); 10 mM Tris-HCl pH 7.5, 50 mM NaCl, 1 mM DTT, 4% glycerol, room temperature, 30 min; GST-TFs on glutathione beads, 16-mer random dsDNA library, 0.1% formaldehyde crosslink after washing; high values mean tight binding
# FLI1 = target: T1, FLI1 (Homo sapiens, UniProt Q01543 1-452); settings: protein: recombinant; tags: N-terminal GST; dsDNA, one strand shown
# T1 sequence: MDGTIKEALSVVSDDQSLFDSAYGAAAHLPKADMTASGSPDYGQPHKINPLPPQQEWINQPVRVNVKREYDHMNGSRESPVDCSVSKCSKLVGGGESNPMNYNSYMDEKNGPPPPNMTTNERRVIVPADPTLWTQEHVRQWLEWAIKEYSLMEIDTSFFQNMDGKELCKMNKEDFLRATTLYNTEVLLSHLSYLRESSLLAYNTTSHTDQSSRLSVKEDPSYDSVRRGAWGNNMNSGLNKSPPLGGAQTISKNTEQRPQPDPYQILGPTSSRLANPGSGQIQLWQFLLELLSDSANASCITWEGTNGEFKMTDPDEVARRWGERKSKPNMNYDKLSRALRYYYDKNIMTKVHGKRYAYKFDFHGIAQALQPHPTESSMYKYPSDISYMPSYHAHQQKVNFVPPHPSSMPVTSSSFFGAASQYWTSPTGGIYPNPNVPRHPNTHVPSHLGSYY
# Procedure, shortened: (§1)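 A tag-only sample was pooled with DNA-barcoded human transcription factors that had been expressed in yeast as GST fusions and captured on glutathione beads. The pools were incubated for 30 min at room temperature with 200 nmole of a random double-stranded 16-mer DNA library in Tris/NaCl/DTT/glycerol buffer, then washed, crosslinked with 0.1% formaldehyde, proximity-ligated (BsaI/T4 ligase, 1 h, 37 °C), PCR-amplified and sequenced on an Illumina NextSeq500. Binding signal is each hexamer's read frequency for a factor divided by its frequency for the tag-only sample.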
# ELK1 = target: T2, ELK1 (Homo sapiens, UniProt P19419 1-428); settings: protein: recombinant; tags: N-terminal GST; dsDNA, one strand shown
# T2 sequence: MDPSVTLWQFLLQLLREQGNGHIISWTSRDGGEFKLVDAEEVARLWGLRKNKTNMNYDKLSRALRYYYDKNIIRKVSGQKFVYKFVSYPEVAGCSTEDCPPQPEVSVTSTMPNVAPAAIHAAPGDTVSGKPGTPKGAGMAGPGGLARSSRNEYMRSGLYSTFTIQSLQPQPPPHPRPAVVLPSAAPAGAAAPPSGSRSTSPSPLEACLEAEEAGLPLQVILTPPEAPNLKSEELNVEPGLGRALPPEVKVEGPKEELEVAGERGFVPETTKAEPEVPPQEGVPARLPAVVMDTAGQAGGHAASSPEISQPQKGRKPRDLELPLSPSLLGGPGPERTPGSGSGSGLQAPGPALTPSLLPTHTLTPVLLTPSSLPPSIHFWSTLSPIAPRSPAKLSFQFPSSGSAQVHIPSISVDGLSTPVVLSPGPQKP
# Procedure, shortened: as §1
# GABPA = target: T3, GABPA (Homo sapiens, UniProt Q06546 1-454); settings: protein: recombinant; tags: N-terminal GST; dsDNA, one strand shown
# T3 sequence: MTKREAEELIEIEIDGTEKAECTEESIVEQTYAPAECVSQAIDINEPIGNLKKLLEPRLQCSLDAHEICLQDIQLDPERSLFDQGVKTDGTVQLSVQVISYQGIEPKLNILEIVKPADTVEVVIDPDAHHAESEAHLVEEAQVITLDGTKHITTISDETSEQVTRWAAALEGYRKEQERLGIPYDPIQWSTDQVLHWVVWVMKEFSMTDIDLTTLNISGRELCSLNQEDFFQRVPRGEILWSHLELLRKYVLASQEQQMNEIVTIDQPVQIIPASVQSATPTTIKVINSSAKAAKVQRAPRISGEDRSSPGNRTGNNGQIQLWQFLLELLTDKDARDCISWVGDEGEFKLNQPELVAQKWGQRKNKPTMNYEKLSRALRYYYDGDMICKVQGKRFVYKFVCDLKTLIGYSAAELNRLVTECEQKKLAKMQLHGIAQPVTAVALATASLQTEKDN
# Procedure, shortened: as §1
# ERG = target: T4, ERG (Homo sapiens, UniProt P11308 1-479); settings: protein: recombinant; tags: N-terminal GST; dsDNA, one strand shown
# T4 sequence: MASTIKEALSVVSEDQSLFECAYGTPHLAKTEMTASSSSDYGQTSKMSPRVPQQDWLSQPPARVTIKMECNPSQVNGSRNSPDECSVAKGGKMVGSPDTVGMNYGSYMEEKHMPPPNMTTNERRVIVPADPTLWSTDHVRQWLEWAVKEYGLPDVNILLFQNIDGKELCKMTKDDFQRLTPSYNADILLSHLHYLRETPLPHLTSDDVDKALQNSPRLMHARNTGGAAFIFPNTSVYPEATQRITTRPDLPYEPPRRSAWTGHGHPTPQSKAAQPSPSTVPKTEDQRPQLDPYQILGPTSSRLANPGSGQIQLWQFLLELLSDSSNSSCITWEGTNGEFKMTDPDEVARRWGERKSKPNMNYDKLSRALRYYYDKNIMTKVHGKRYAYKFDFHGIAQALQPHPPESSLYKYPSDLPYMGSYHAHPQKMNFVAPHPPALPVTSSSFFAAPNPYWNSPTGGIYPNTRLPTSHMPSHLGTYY
# Procedure, shortened: as §1
# ELF1 = ELF1 (Homo sapiens, UniProt P32519 1-619); settings: protein: recombinant; tags: N-terminal GST; dsDNA, one strand shown
# ELF1, sequence (P32519 whole entry): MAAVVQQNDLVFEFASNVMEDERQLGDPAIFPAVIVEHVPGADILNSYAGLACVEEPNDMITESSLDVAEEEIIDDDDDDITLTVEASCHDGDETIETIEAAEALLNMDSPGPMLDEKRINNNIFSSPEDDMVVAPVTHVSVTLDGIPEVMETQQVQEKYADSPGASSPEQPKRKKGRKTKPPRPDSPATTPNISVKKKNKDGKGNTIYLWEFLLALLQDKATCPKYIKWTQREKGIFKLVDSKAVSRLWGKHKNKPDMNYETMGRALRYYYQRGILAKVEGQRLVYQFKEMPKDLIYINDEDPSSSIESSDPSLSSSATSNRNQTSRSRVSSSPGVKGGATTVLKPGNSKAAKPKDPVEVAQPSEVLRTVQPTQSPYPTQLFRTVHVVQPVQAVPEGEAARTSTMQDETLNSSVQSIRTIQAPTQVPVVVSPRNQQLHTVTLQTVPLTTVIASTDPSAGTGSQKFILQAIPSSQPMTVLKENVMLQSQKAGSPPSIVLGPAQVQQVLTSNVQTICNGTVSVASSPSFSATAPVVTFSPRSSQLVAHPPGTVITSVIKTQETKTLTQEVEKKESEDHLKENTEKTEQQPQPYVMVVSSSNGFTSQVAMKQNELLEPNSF
# Procedure, shortened: as §1
# EHF = target: T5, EHF (Homo sapiens, UniProt Q9NZC4 1-300); settings: protein: recombinant; tags: N-terminal GST; dsDNA, one strand shown
# T5 sequence: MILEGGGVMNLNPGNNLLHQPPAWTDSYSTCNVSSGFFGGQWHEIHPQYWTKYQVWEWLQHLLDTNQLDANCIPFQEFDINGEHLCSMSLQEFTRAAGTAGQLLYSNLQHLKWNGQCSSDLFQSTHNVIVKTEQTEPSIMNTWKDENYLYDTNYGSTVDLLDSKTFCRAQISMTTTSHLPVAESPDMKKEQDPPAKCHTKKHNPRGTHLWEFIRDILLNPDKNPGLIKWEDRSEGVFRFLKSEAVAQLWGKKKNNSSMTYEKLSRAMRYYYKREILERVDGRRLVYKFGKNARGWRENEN
# Procedure, shortened: as §1
# SPI1 = SPI1 (Homo sapiens, UniProt P17947 1-270); settings: protein: recombinant; tags: N-terminal GST; dsDNA, one strand shown
# Procedure, shortened: as §1
# SPIB = SPIB (Homo sapiens, UniProt Q01892 1-262); settings: protein: recombinant; tags: N-terminal GST; dsDNA, one strand shown
# SPIB, sequence (Q01892 whole entry): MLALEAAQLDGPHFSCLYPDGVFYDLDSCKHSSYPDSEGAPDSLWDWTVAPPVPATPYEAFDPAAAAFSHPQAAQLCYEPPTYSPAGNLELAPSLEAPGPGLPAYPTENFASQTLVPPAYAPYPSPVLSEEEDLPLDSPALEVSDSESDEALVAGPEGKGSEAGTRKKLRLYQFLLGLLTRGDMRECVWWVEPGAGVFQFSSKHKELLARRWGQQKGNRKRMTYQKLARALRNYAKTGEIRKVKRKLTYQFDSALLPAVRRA
# Procedure, shortened: as §1
# ELK3 = target: T6, ELK3 (Homo sapiens, UniProt P41970 1-407); settings: protein: recombinant; tags: N-terminal GST; dsDNA, one strand shown
# T6 sequence: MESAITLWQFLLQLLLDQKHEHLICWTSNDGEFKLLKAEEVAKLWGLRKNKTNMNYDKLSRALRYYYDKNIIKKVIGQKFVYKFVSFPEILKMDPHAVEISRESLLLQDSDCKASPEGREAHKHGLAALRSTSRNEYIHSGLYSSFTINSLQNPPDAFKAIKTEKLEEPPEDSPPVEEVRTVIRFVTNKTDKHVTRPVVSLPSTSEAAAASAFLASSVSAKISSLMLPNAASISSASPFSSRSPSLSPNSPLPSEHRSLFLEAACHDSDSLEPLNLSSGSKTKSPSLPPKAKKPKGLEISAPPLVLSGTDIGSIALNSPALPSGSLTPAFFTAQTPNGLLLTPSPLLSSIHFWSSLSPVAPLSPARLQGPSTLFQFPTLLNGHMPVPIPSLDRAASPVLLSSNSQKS
# Procedure, shortened: as §1
# FEV = target: T7, FEV (Homo sapiens, UniProt Q99581 1-238); settings: protein: recombinant; tags: N-terminal GST; dsDNA, one strand shown
# T7 sequence: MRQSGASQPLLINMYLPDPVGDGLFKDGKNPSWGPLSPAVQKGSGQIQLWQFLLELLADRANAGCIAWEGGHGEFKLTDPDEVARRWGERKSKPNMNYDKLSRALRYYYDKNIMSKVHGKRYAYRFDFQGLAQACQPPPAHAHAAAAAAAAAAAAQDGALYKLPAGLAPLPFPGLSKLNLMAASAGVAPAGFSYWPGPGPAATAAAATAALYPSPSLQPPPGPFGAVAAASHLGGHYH
# Procedure, shortened: as §1
# ETV5 = ETV5 (Homo sapiens, UniProt P41161 1-510); settings: protein: recombinant; tags: N-terminal GST; dsDNA, one strand shown
# ETV5, sequence (P41161 whole entry): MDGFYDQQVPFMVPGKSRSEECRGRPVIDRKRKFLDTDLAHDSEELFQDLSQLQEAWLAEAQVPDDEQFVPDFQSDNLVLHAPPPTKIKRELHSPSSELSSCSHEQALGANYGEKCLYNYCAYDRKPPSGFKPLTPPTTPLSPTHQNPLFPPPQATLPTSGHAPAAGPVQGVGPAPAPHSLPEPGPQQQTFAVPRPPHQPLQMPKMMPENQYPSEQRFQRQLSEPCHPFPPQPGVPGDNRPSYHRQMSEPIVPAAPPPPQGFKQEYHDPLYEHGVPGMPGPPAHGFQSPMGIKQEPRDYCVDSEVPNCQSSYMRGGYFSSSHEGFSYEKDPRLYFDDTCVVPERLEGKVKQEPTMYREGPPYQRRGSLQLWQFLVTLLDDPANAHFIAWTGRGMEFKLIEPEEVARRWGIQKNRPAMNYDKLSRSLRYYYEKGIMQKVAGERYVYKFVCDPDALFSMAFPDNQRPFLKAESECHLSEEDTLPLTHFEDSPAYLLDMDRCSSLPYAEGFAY
# Procedure, shortened: as §1
# HSF1 = HSF1 (Homo sapiens, UniProt Q00613 1-529); settings: protein: recombinant; tags: N-terminal GST; chain copies: 3; dsDNA, one strand shown
# HSF1, sequence (Q00613 whole entry): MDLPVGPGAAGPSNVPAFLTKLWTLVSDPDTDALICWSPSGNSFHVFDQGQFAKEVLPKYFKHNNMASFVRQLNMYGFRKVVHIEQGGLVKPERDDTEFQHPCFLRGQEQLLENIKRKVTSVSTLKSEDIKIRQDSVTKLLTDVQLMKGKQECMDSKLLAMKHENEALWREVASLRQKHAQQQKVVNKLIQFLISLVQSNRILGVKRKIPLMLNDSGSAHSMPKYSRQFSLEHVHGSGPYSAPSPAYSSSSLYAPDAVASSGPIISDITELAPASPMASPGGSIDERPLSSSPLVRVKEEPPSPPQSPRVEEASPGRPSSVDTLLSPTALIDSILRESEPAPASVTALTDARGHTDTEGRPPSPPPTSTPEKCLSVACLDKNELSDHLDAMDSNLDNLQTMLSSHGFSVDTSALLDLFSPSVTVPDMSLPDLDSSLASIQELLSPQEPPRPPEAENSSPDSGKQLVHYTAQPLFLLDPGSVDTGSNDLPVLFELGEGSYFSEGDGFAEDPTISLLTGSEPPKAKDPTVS
# Procedure, shortened: as §1
# SPIC = target: T8, SPIC (Homo sapiens, UniProt Q8N5J4 1-248); settings: protein: recombinant; tags: N-terminal GST; dsDNA, one strand shown
# T8 sequence: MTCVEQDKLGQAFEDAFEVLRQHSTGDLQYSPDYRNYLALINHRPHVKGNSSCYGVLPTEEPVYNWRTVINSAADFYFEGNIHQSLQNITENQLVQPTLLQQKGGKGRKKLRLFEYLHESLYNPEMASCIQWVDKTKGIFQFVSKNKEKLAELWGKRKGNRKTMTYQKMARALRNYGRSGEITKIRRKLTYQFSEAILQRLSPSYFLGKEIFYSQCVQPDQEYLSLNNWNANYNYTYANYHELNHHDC
# Procedure, shortened: as §1
# ELF4 = ELF4 (Homo sapiens, UniProt Q99607 1-663); settings: protein: recombinant; tags: N-terminal GST; dsDNA, one strand shown
# ELF4, sequence (Q99607 whole entry): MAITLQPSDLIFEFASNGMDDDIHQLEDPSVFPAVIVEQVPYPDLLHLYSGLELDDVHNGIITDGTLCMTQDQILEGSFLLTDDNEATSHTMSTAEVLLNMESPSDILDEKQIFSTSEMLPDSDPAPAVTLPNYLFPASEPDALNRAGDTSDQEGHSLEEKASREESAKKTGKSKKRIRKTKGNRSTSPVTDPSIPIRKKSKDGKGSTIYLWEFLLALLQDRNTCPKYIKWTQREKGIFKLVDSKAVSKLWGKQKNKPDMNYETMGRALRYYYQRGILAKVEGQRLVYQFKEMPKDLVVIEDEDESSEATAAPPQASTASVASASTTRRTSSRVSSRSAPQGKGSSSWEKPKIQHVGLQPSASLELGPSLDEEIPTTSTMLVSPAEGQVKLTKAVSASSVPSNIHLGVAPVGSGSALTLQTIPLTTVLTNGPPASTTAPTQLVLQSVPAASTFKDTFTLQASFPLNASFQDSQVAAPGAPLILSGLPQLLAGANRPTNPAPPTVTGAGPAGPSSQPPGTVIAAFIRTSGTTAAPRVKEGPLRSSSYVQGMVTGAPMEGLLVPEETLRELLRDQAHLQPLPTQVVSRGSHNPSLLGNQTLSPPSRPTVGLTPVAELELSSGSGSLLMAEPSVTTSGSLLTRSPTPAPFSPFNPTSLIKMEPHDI
# Procedure, shortened: as §1
# ELK4 = target: T9, ELK4 (Homo sapiens, UniProt P28324-2 1-405); settings: protein: recombinant; tags: N-terminal GST; dsDNA, one strand shown
# T9 sequence: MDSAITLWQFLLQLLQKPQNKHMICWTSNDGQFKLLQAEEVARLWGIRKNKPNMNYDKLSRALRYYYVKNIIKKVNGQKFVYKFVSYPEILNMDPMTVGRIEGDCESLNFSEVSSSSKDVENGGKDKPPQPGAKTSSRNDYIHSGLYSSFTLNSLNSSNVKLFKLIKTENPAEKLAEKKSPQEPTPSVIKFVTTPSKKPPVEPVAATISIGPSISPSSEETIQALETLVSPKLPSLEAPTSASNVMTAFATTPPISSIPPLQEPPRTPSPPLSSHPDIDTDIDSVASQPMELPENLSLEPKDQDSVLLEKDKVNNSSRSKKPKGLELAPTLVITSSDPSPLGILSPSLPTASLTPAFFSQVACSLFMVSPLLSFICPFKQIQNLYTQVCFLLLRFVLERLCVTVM
# Procedure, shortened: as §1
# ETV2 = target: T10, ETV2 (Homo sapiens, UniProt O00321 1-342); settings: protein: recombinant; tags: N-terminal GST; dsDNA, one strand shown
# T10 sequence: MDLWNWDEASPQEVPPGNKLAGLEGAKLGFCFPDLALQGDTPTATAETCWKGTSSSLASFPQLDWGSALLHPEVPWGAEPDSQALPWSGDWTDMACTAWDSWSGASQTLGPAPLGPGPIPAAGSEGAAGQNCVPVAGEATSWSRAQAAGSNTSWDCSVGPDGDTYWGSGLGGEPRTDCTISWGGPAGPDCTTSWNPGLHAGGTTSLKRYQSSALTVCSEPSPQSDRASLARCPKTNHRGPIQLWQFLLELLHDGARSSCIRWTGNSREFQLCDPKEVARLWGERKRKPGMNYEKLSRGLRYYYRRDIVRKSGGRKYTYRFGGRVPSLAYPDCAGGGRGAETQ
# Procedure, shortened: as §1
# ELF3 = target: T11, ELF3 (Homo sapiens, UniProt P78545 1-371); settings: protein: recombinant; tags: N-terminal GST; dsDNA, one strand shown
# T11 sequence: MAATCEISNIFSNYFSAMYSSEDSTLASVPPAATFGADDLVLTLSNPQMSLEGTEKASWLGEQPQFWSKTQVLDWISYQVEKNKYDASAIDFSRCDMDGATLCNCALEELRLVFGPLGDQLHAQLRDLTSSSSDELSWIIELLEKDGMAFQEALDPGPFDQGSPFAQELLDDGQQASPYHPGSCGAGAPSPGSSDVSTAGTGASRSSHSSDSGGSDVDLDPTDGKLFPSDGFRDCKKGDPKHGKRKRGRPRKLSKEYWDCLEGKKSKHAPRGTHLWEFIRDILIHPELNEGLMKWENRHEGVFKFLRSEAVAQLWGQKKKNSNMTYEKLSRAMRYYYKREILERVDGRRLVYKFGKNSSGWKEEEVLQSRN
# Procedure, shortened: as §1
# CRX = CRX (Homo sapiens, UniProt O43186 1-299); settings: protein: recombinant; tags: N-terminal GST; dsDNA, one strand shown
# CRX, sequence (O43186 whole entry): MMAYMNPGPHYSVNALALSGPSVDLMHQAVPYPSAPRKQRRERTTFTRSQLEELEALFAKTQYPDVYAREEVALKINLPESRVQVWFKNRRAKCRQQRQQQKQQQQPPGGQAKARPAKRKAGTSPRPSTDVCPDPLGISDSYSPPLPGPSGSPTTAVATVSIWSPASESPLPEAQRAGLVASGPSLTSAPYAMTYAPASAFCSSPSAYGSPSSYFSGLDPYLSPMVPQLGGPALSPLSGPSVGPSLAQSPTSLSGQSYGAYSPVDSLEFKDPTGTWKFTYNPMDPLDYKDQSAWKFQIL
# Procedure, shortened: as §1
# ETV1 = ETV1 (Homo sapiens, UniProt P50549 1-477); settings: protein: recombinant; tags: N-terminal GST; dsDNA, one strand shown
# ETV1, sequence (P50549 whole entry): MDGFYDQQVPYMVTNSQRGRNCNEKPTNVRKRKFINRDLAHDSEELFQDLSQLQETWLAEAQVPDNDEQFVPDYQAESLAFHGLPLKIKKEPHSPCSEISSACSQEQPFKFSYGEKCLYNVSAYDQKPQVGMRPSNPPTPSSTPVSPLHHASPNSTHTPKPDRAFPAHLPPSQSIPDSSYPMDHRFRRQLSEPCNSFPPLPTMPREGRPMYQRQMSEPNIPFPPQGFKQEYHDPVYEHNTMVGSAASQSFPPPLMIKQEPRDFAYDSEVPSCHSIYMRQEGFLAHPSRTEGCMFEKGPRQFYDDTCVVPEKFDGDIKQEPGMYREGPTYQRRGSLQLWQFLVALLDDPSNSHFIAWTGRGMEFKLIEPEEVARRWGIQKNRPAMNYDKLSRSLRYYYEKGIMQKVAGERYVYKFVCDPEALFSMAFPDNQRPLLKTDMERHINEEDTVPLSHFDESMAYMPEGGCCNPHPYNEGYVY
# Procedure, shortened: as §1
sequence,measurement,setting,value
AAGTTC,binding signal,FLI1,"1.36 fold enrichment (6-mer frequency, TF over GST control)"
same,binding signal,ELK1,"1.36 fold enrichment (6-mer frequency, TF over GST control)"
same,binding signal,GABPA,"1.47 fold enrichment (6-mer frequency, TF over GST control)"
same,binding signal,ERG,"1.36 fold enrichment (6-mer frequency, TF over GST control)"
same,binding signal,ELF1,"1.34 fold enrichment (6-mer frequency, TF over GST control)"
same,binding signal,EHF,"1.35 fold enrichment (6-mer frequency, TF over GST control)"
same,binding signal,SPI1,"1.54 fold enrichment (6-mer frequency, TF over GST control)"
same,binding signal,SPIB,"1.51 fold enrichment (6-mer frequency, TF over GST control)"
same,binding signal,ELK3,"1.36 fold enrichment (6-mer frequency, TF over GST control)"
same,binding signal,FEV,"1.29 fold enrichment (6-mer frequency, TF over GST control)"
same,binding signal,ETV5,"1.47 fold enrichment (6-mer frequency, TF over GST control)"
same,binding signal,HSF1,"1.94 fold enrichment (6-mer frequency, TF over GST control)"
same,binding signal,SPIC,"1.54 fold enrichment (6-mer frequency, TF over GST control)"
same,binding signal,ELF4,"1.35 fold enrichment (6-mer frequency, TF over GST control)"
same,binding signal,ELK4,"1.41 fold enrichment (6-mer frequency, TF over GST control)"
same,binding signal,ETV2,"1.22 fold enrichment (6-mer frequency, TF over GST control)"
same,binding signal,ELF3,"1.47 fold enrichment (6-mer frequency, TF over GST control)"
same,binding signal,CRX,"1.22 fold enrichment (6-mer frequency, TF over GST control)"
same,binding signal,ETV1,"1.34 fold enrichment (6-mer frequency, TF over GST control)"
